Bioassay records (PubChem)
FLuc counter = counter-screen for miR-21 project: firefly luciferase inhibitors or activators. actives 6.9% (n = 360,000). purified FLuc, Km substrates, luminescence inhibition. Potency, µM (highest dose often 57.5 µM), without a hit: at the top dose activity change, negative = inhibition, actives largely listed as inhibitors. P08659;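 also: plate controls were vehicle for no effect and reference inhibitor for full effect; nearly all actives have a fitted effect of over 55% in size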
Target sequence (P08659 whole entry, looked up): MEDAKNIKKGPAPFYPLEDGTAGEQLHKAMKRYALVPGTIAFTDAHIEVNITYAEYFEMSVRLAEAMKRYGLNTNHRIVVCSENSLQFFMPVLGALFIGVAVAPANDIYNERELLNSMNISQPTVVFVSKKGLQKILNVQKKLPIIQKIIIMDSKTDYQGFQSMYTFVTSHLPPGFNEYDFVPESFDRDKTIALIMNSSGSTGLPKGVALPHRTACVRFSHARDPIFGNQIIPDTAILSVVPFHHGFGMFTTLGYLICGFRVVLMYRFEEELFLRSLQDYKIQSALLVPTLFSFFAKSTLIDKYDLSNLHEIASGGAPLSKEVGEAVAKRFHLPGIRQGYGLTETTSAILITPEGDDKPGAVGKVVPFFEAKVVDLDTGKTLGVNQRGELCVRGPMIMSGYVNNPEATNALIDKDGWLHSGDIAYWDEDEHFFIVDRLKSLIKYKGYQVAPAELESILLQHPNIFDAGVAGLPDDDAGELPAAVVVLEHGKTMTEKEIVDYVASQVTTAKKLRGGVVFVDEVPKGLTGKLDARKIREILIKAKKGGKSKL
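Biochemical qHTS of compounds, final roughly 60 µM downward over six points, against 10 nM purified firefly luciferase using Km concentrations of substrates (10 uM D-luciferin, 10 uM ATP) in Tris acetate pH 7.5 buffer; luminescence output.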
NPC1 prom act = activates the NPC1 promoter; Potency, µM (doses to about 9.22 µM), for the others: at the top dose activation, actives largely listed as activators; AID 485313; actives 2.4% (n = 320,000); Huh7 NPC1 promoter luciferase reporter, 24 h; also: % of control where 0% means no effect; nearly all actives have a fitted effect of over 60% in size
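NPC1 promoter–luciferase Huh7 cells; 24 h compound; luminescence.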
ELG1 genotoxic = inducers of genotoxicity in HEK293T ELG1-luciferase cells; HEK293T ELG1-luciferase reporter, luminescence, 16 h; actives 1.3% (n = 330,000); Potency, µM (top dose mostly 46 µM), for inactives: at the highest dose activity change, positive = activation, hits mostly activators; also: % of control where 0% means no effect; nearly all actives have a fitted effect of over 60% in size
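Cells (2,000/well) expressing the ELG1-luciferase fusion are dosed by pin tool and kept 16 hr at 37 °C, 5% CO2. Signal comes from ONE-Glo luciferase reagent after 30 min at room temperature.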
SMN2 splice up = increases expression of the SMN2 splice variant. HEK293 SMN2-luciferase splicing reporter, luminescence, 30-36 h. Potency, µM (titrated, usually from 46.1 µM), for inactives: at the top dose activity change, positive = activation, most hits filed as activators. actives 2.8% (n = 210,000). AID 1458; also: % of control where 0% means no effect; nearly all actives have a fitted effect of over 55% in size
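HEK293 cells carry an SMN2 […]–luciferase reporter in which exon 7 inclusion puts luciferase in frame. Cells were plated 10-12 h before compound addition, then incubated 30-36 h at 37C. ONE-Glo luminescence was read; sodium butyrate at 4.5 mM final served as control.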
Rab9 promoter act = activators of Rab9 promoter; AID 485297; Potency, µM (highest dose often 9.22 µM), for the others: top-dose activation, negative = inhibition, hits mostly activators; Huh7 Rab9 promoter-luciferase reporter, luminescence, 24 h; actives 2.8% (n = 320,000); also: % of control where 0% means no effect; nearly all actives have a fitted effect of over 60% in size
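Steps: seed 1500 Huh7 Rab9-luc cells per well, rest 2 h at 37 °C; add compound in DMSO; incubate 24 h; add luciferase reagent, 10 min ambient; read luminescence.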
Active calls of the source: *; [ ] = another dose, or the depositor's remark. Only some compounds are listed: those with a hit (about 7.4% of all), similar ones and a draw of the others. Calls follow the shape of the dose curve; as a rule, active = well fitted curve in the direction sought with a large enough effect; inconclusive = small, poorly fitted or top-dose-only effect, or another doubt; inactive = no such curve, though single readings can be large; an effect the other way counts as inactive or inconclusive. Potency is read from the fitted curve at half-maximal effect.

`CC1CCc2c(sc(NC(=O)c3ccc(Cl)cc3Cl)c2C#N)C1` (stereo unspecified) gave FLuc counter 4% and SMN2 splice up 0%.
Screening C=CC(C1=CC(=O)C(OC)=CC1=O)c1ccc(O)cc1 (stereo unspecified) returned SMN2 splice up -2%.
`CCn1c(SCC(=O)O)nnc1-c1ccccc1OC` gave FLuc counter 13µM*, NPC1 prom act 4.5µM*, ELG1 genotoxic 23µM* and Rab9 promoter act 3.2µM*.
For Cc1ccc(NC(=O)c2ccco2)c([N+](=O)[O-])c1 the results were FLuc counter inconclusive, NPC1 prom act 2.8µM*, ELG1 genotoxic inconclusive, SMN2 splice up 22µM* and Rab9 promoter act 2.8µM*.
`Cc1ccc(-n2[nH]c(C)c(/C=N/Nc3ccc([N+](=O)[O-])cc3[N+](=O)[O-])c2=O)cc1C` gave FLuc counter 13µM*, NPC1 prom act -3%, ELG1 genotoxic -13%, SMN2 splice up -73% and Rab9 promoter act -17%.
For O=C(Nc1ccccc1[N+](=O)[O-])C1COc2ccccc2O1 (stereo unspecified) the results were FLuc counter 9.5µM*, NPC1 prom act 2.8µM*, ELG1 genotoxic inconclusive and Rab9 promoter act 3.5µM*.
`COc1cc(/C=C(\C#N)c2nc3ccccc3s2)cc([N+](=O)[O-])c1O` gave FLuc counter 8.5µM*, NPC1 prom act -4%, ELG1 genotoxic -6%, SMN2 splice up 6% and Rab9 promoter act -6%.
Screening COc1ccc(N(C)C(=O)c2cc(S(=O)(=O)N3CCc4ccccc43)cn2C)c(OC)c1 returned FLuc counter -9%.
`C[C@H](CCC(=O)NCC(=O)O)C1CC[C@H]2C3CC[C@@H]4C[C@H](O)CC[C@]4(C)C3C[C@H](O)[C@]12C` (stereo partly specified) gave SMN2 splice up 3%.
Screening COc1cc2c(C#N)c(N3CCc4ccccc4C3)nc(N)c2c(N)n1 returned FLuc counter 21µM*, NPC1 prom act 10%, ELG1 genotoxic 13%, SMN2 splice up 27% and Rab9 promoter act 0%.
Cc1nn(-c2ccccc2)c2sc(C(=O)OC3CCOC3=O)cc12 (stereo unspecified) was read as FLuc counter 15µM*, NPC1 prom act 3%, ELG1 genotoxic 2%, SMN2 splice up 9% and Rab9 promoter act -1%.
CCOC(=O)Cn1c(=O)oc2cc(S(=O)(=O)Nc3ccccc3F)ccc21 was read as FLuc counter -2% and SMN2 splice up 8%.
For CCOc1ccc(/C=C/c2nc(C#N)c(NC(C)CC)o2)cc1 (stereo unspecified) the results were FLuc counter 4% and SMN2 splice up 8%.
CCCC(C)NNC(=O)c1cc2ccccc2[nH]1 (stereo unspecified) was read as FLuc counter 0%, NPC1 prom act 2%, ELG1 genotoxic 9%, SMN2 splice up -6% and Rab9 promoter act 2%.
`Cc1ccc(Nc2nc(CSc3nnc(-c4ccccc4C)n3C)cs2)cc1` gave FLuc counter 1.9µM*, NPC1 prom act inconclusive, ELG1 genotoxic 3% and Rab9 promoter act inconclusive.
Cc1ccc(SCc2nc(-c3ccc(C(=O)NCC(C)c4ccccc4)cc3)oc2C)cc1 (stereo unspecified) was read as FLuc counter -12%.
For CC1Cc2cc(S(=O)(=O)CCC(=O)Nc3ccc(Cl)cc3F)ccc2N1C(=O)C1CC1 (stereo unspecified) the results were FLuc counter -12%.
CCc1ccc(NC(=O)CCc2c(C)nn(-c3ccc(N4CCOCC4)nn3)c2C)cc1 was read as FLuc counter inconclusive, NPC1 prom act 21%, ELG1 genotoxic 5% and Rab9 promoter act 14%.
For COc1ccc(-c2cn3nc(C)c(C)nc3n2)cc1OC the results were FLuc counter inconclusive, NPC1 prom act inconclusive, ELG1 genotoxic 5% and Rab9 promoter act 2.8µM*.
For O=C(N/N=C/c1c[nH]c2ccccc12)c1cc(Br)ccc1O the results were FLuc counter 27µM*, NPC1 prom act 19%, ELG1 genotoxic 6% and Rab9 promoter act 14%.
For COc1ccc(NC(=O)c2coc(C)c2)cc1 the results were FLuc counter 24µM*, NPC1 prom act inconclusive, ELG1 genotoxic inconclusive and Rab9 promoter act inconclusive.
Cc1ccc(C(=O)NC(=S)NCc2ccco2)cc1 was read as FLuc counter inconclusive, NPC1 prom act 20%, ELG1 genotoxic 8%, SMN2 splice up 14% and Rab9 promoter act 29%.
Screening Cc1ccc(Cc2nc(-c3ccccn3)no2)cc1 returned FLuc counter 11µM*, NPC1 prom act 1.8µM*, ELG1 genotoxic inconclusive, SMN2 splice up 13µM* and Rab9 promoter act 3.2µM*.
Screening COc1cc(NC(=O)C(NC(=O)C2CCC(C)CC2)C(C)C)cc(OC)c1OC (stereo unspecified) returned FLuc counter -1% and SMN2 splice up 19%.
For C[C@H](CC[C@@H]1OC1(C)C)C1CC[C@H]2[C@@H]3CC=C4C[C@@H](O)CC[C@]4(C)[C@H]3CC[C@]12C (stereo partly specified) the results were SMN2 splice up -8%.
O=c1oc2ccccc2cc1-c1csc(Nc2nc3c(F)cccc3s2)n1 was read as FLuc counter -19%, NPC1 prom act 16%, ELG1 genotoxic 3%, SMN2 splice up -28% and Rab9 promoter act -2%.
For O=C(CCCCCn1c(=O)c2sccc2n(Cc2ccccc2Cl)c1=O)NCc1ccc2c(c1)OCO2 the results were FLuc counter 2% and SMN2 splice up 3%.
Screening CCCCc1ccc(NC(=O)OC)cc1 returned FLuc counter 17µM*, NPC1 prom act 13%, ELG1 genotoxic 8%, SMN2 splice up -13% and Rab9 promoter act 15%.
`O=C(Cn1c(=O)oc2cc(S(=O)(=O)N3CCCCCC3)ccc21)Nc1ccc(F)cc1F` gave FLuc counter inconclusive and SMN2 splice up -4%.
For Cc1ccc(NC(=O)C(=O)NCc2ccc(/C=N/NC(=O)c3c(C)nc4ccccn34)o2)cc1 the results were FLuc counter 1.7µM*, NPC1 prom act -2%, ELG1 genotoxic 2%, SMN2 splice up inconclusive and Rab9 promoter act -2%.
`Oc1ccc(/C=N/Nc2ccccc2)cc1` gave FLuc counter -16%, NPC1 prom act -1%, ELG1 genotoxic 9%, SMN2 splice up -6% and Rab9 promoter act 11%.
`O=C(Nc1nccs1)c1ccc2ccccc2c1` gave FLuc counter 3µM*, NPC1 prom act 3.2µM*, ELG1 genotoxic 14% and Rab9 promoter act 3.2µM*.
`O=C(Nc1ccncc1)Nc1cccc(Cl)c1` gave FLuc counter inconclusive, NPC1 prom act 16%, ELG1 genotoxic -6% and Rab9 promoter act 6%.
For Cn1nnnc1SCC(=O)Nc1nc2c(s1)CCCC2 the results were FLuc counter 12µM*, NPC1 prom act inconclusive, ELG1 genotoxic 8.2µM* and Rab9 promoter act 3.2µM*.
Screening O=C(Nc1nnc(S(=O)(=O)N2CCCCCC2)s1)c1ccccc1Cl returned FLuc counter -21%, NPC1 prom act -6%, ELG1 genotoxic 2% and Rab9 promoter act 3%.
For Cc1ccc(OCCOCCOc2cccc3cccnc23)c(Br)c1 the results were FLuc counter inconclusive, NPC1 prom act 0%, ELG1 genotoxic -3%, SMN2 splice up -14% and Rab9 promoter act -3%.
